a7 integrin act: qHTS for Activators of Integrin-Mediated Alleviation for Muscular Dystrophy. alpha7betagal myoblasts, beta-gal FDG fluorescence, 48 h. Potency, µM (highest dose often 38.3 µM), for the others: at the highest dose activation, most hits filed as activators. 0.064% of 350,000 active. AID 624291, 2012;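 also: potency is read from the fitted curve at half-maximal effect; 100% = response of the positive control SU9516; nearly all actives have a fitted effect of over 60% in size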
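alpha7betagal+/- myoblasts (passage 13, 250/well) treated 48 h at 37C with compounds at 1:260 dilution of DMSO stock. Lysed, then beta-galactosidase activity read as FDG fluorescence (ex 480/em 540) after 30 min, with pre-read for autofluorescence.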
D3 ag: qHTS of D3 Dopamine Receptor Agonist: qHTS. D3R DiscoveRx beta-arrestin cells, luminescence, 90 min. AID 652048, 2013. 0.58% of 410,000 active. max activation, %. D(3) dopamine receptor (Homo sapiens), P35462; in the data active = max activation above about 30%; also: 0% is about no effect
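Agonist-mode cell screen: cells plated at 1500/well and incubated overnight at 37 °C, then exposed to library compounds for 90 min at 37 °C. Detection reagent was added for 30–60 min at room temperature, and luminescence was read.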
B2AR arrestin: qHTS assay of beta-arrestin-biased ligands of beta2-adrenergic receptor; Beta-2 adrenergic receptor (Homo sapiens), P07550; AID 492947, 2010; Potency, µM (doses to about 46.1 µM), for inactives: at the highest dose activation, most hits filed as activators; 0.02% of 330,000 active; beta-arrestin recruitment to beta2AR, cell-based reporter;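 also: potency is read from the fitted curve at half-maximal effect; 0% = DMSO controls and full agonism = EC100 isoproterenol or metaproterenol; nearly all actives have a fitted effect of over 65% in size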
DRD3 antagonist: qHTS of D3 Dopamine Receptor Antagonist: qHTS; D(3) dopamine receptor (Homo sapiens), P35462; D3R cells, DiscoveRx beta-arrestin luminescence, antagonist mode; active compounds read low; max response, negative = inhibition, %; 2.5% of 360,000 active; AID 652054, 2013; in the data active = max response below about -50%; inconclusive = no clear call, values can overlap the other calls; also: % is scaled to controls: 0 for no effect and ±100 for the full control effect
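Cells expressing the human receptor were seeded at 1500 cells/well, incubated overnight at 37 degrees C in 5% CO2, then exposed to library compounds with dopamine controls for 90 minutes at 37 degrees C before luminescent detection.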
IDH1 R132H inh: qHTS for Inhibitors of mutant isocitrate dehydrogenase 1 (IDH1): qHTS; AID 602179, 2012; 0.093% of 390,000 active; Potency, µM (doses to about 76.6 µM), for the others: at the top dose activity change, negative = inhibition, usual class: inhibitors; IDH1-R132H enzyme, NADPH consumption, diaphorase/resazurin fluorescence; also: potency is read from the fitted curve at half-maximal effect; % is scaled to controls: 0 for no effect and ±100 for the full control effect; nearly all actives have a fitted effect of over 65% in size
Target sequence (O75874 whole entry R132H, stated change not applied): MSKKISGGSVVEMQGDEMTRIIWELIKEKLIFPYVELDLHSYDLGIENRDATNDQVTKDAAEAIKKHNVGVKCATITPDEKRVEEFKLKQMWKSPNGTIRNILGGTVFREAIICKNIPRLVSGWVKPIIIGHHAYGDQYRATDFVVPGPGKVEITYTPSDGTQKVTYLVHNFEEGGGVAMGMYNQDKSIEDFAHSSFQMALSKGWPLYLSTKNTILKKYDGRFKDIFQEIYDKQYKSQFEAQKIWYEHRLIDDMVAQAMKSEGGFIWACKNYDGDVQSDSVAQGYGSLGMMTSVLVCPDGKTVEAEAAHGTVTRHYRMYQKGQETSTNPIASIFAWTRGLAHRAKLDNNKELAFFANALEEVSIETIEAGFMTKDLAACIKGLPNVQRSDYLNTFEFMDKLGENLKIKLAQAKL
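IDH1-R132H (0.5 ug/mL dispensed) in pH 7.5 Tris buffer was preincubated 30 min with compound, then given a substrate mix of 0.016 mM NADPH and 2 mM alpha-KG for 80 min at room temperature; remaining NADPH was read by diaphorase/resazurin fluorescence.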
The depositor's hits bear a star; ? = inconclusive; . = no result given; ! = a repeat was not active; [ ] = dose if it differs, or a comment. Shown are actives, neighbours in structure and some others; about 2.9% of the full set was active somewhere. Unless noted, calls follow the shape of the dose curve; as a rule, active = well fitted curve in the direction sought with a large enough effect; inconclusive = small, poorly fitted or top-dose-only effect, or another doubt; inactive = no such curve, though single readings can be large; an effect the other way counts as inactive or inconclusive.

SMILES	a7 integrin act	D3 ag	B2AR arrestin	DRD3 antagonist	IDH1 R132H inh
Cc1cc(C)c(OCCCCN2CCC(C)CC2)c(Br)c1	-32%	-38	0%	?	5%
Cc1cc(C)cc(NC(=O)CN2C(=O)CCc3cc(S(=O)(=O)N4CCCCC4)ccc32)c1	.	-7	.	.	-9%
C/C1=C2N=C(/C=C3N=C(/C(C)=C4\[N-]C(C(CC(N)=O)C4(C)CCC(=O)NCC(C)OP(=O)([O-])OC4C(CO)OC(n5cnc6cc(C)c(C)cc65)C4O)C4(C)N=C1C(CCC(N)=O)C4(C)CC(N)=O)C(CCC(N)=O)C\3(C)C)C(CCC(N)=O)C/2(C)CC(N)=O.[CH3-].[Co+3] (configuration not stated)	.	-6	.	.	.
CN1CCc2c(sc3c2C(=O)NC(c2ccc4c(c2)OCO4)N3)C1 (configuration not stated)	-11%	-17	0%	-126*	7%
Cc1cc(NC(=O)CCCn2c(C)c3cnn(-c4ccccc4)c(=O)c3c2C)ccc1Br	.	-3	.	.	-13%
CCN(CCCNC(=O)c1cc2c(=O)[nH]c3ccc(C)cc3c2s1)Cc1ccccc1	.	4	.	.	-15%
Cc1ccc(-c2nn(-c3ccccc3)cc2/C=N/O)cc1	-19%	-6	0%	-53*	0%
C/C(=N\NC(=S)NC(C)C)c1ccccc1OC(F)F	-5%	-8	?	-4	4%
Oc1c(CN2CCOCC2)cc(COCc2ccccc2)c2cccnc12	-53%	-23	5.8µM*	-67*	8%
COc1ccc(-n2nc3c(c2NC(=O)C24CC5CC(CC(C5)C2)C4)CS(=O)C3)cc1 (configuration not stated)	11%	-3	-1%	-56*	6%
CCOc1ccc(/C=N/Nc2ccccn2)cc1OC	-17%	-14	0%	?	0%
CC(C)Cn1c(=O)c2ccccc2n2c(CCC(=O)N3CCN(c4ccccc4F)CC3)nnc12	.	-24	.	.	6%
CC(C)(Cc1ccccc1)NC(=O)C(=O)c1cn(CC(=O)N2CCOCC2)c2ccccc12	8%	-10	0%	-70*	8%
CCC1CCCCN1CCCNC(=O)c1ccc2c(c1)N(Cc1ccc(Cl)cc1)C(=O)c1ccccc1S2(=O)=O (configuration not stated)	.	-7	.	.	5%
CCOc1cc(/C=C2\SC(=O)N(CC(=O)Nc3ccccc3F)C2=O)cc([N+](=O)[O-])c1O	-22%	5	0%	-3	6%
Cc1cccc(CN2CCN(c3ncccn3)CC2)c1	?	8	0%	-25	-4%
O=C(N/N=C\c1cc2c(cc1Cl)OCO2)c1cccnc1	-5%	2	0%	16	-5%
O=C(CSc1c2c(nc3ccc(Cl)cc13)CCCC2)N1CCCCC1	.	-10	.	.	14%
Cc1[nH]c(C)c(S(=O)(=O)Nc2ccc(OC(F)(F)F)cc2)c1C(=O)N1CCCCC1	10%	-9	-1%	-91*	-10%
CCc1ccc(CN(C(=O)c2cc(=O)c3ccc(C)cc3o2)C2CCS(=O)(=O)C2)cc1 (configuration not stated)	.	0	.	.	-7%
CC(=O)N(/N=C/c1ccc([N+](=O)[O-])o1)c1nc2ccccc2c(=O)n1-c1ccccc1	-1%	-22	1%	-54*	-11%
O=C1c2cccc3c([N+](=O)[O-])ccc(c23)C(=O)N1c1ccc(Cl)cn1	-64%	-36	-3%	?	8%
O=S1(=O)CCOC[C@H](c2ccccc2)N1Cc1cccc(Cl)c1	12%	-13	-1%	-59*	19%
COc1ccccc1NC(=O)NCC1(N(C)C)CCCCC1	?	-25	0%	-82*	-10%
Cc1ccc2sc(N(CCN(C)C)C(=O)c3ccc4ccccc4c3)nc2c1C	1%	0	0%	-73*	5%
SMILES	a7 integrin act	D3 ag	B2AR arrestin	DRD3 antagonist	IDH1 R132H inh
CCOc1ccc(-c2cc3c(=O)n(Cc4nc(-c5ccc(OC(C)C)cc5)oc4C)ccn3n2)cc1Cl	.	-11	.	.	10%
COc1ccc(CCNC(=O)C2CCN(C(=O)c3ccc(Cl)cc3)CC2)cc1	26%	-1	0%	3	-1%
COc1ccccc1C(NC(=O)C1CCN(CCOc2ccccc2)CC1)c1ccccn1 (configuration not stated)	.	-7	.	-55*	.
Cc1nn(CCC(=O)NNC(=S)Nc2ccc(F)cc2)c(C)c1[N+](=O)[O-]	6%	2	-1%	-77*	3%
COc1cc(OC)c2c(-c3ccccc3)cc(=O)oc2c1C(CC(=O)N1CCN(c2ccccc2)CC1)c1ccc(N(C)C)cc1 (configuration not stated)	-16%	-2	0%	?	-8%
O=C(NC(c1ccccc1)c1ccsc1)C1CCN(Cc2ccc(Cl)c(Cl)c2)CC1 (configuration not stated)	.	-18	.	-61*	.
COc1cc(CN2CCN(C(c3ccccc3)c3ccccc3)CC2)cc(OC)c1OC	-32%	-3	1%	-85*	1%
Cc1ccc2c(c1)[C@@H]1CN(C)CC[C@@H]1N2S(=O)(=O)c1ccc(F)cc1	-7%	-21	0%	-63*	2%
N#Cc1ccccc1OCc1cn(CC(=O)c2ccc(O)cc2)nn1	7%	-12	.	-73*	1%
NNC(=O)c1cc(NS(=O)(=O)c2cccs2)cc(NS(=O)(=O)c2cccs2)c1	8%	-1	-1%	-2	-4%
Cc1cc(C(=O)Nc2ncn[nH]2)ccc1[N+](=O)[O-]	-5%	34*	0%	-10	-15%
CCN1CCN(S(=O)(=O)c2cc(OCC(=O)NC3CCCCC3)c(C)cc2Cl)CC1	-27%	-9	0%	-70*	-1%
COc1ccc(OC)c(NC(=O)c2c(C)oc3ncnc(N4CCOCC4)c23)c1	.	-11	.	.	-6%
COc1cccc2sc3ccc(C#Cc4ccc(N)cc4)cc3c(=O)c12	25%	26	-1%	35	17%
O=C1C2CCCN2C(=O)N1CCCN1CCN(c2cccc(Br)c2)CC1 (configuration not stated)	?	-19	-1%	-78*	8%
Cc1ccc(C)c(NC(=O)CSc2nnc(-c3cc4occc4n3C)n2-c2ccccc2C)c1	.	9	.	.	-10%
COc1ccc(CNCCS(=O)(=O)NC2CCCCC2)cc1	17%	-44	.	-53*	-9%
COc1ccccc1CNC(=O)CCn1c(=O)c2ccccc2n(CC(=O)Nc2ccc(C)cc2Cl)c1=O	.	-16	.	.	8%
Cc1cc(C)c(OCC(=O)Nc2cccc(NC(=O)c3ccco3)c2)c(Br)c1	10%	34*	0%	43	0%
CC(O)(c1ccc(F)c(F)c1)c1nc(-c2cccc(C(F)(F)F)c2)cs1 (configuration not stated)	.	-3	.	20	.
COc1ccccc1C(=O)N1c2ccccc2C(C)(c2ccc(Cl)cc2)CC1(C)C (configuration not stated)	.	-11	.	.	-14%
O=C(NCCN1CCC(n2c(=O)[nH]c3ccccc32)CC1)c1ccncc1	.	-16	.	-107*	.
CCCNC(=O)c1ccc2c(=O)c(O)c(C)[nH]c2c1	7%	33*	0%	21	-2%[38.3 µM]

From PubChem BioAssay
